From PubChem BioAssay (Tox21)
Inconclusive results are not listed. Where a call stands in place of a potency, no number is given. Activity calls are given as the source filed them. The call rests on the fitted dose curve; in most records, active means well fitted activation curve with a large enough effect in the repeat runs; inconclusive means weak or mixed curves; inactive means no such curve, though single readings can be large or run the other way.
Potency means the concentration at half of the fitted maximal effect.

What follows are molecules tested against Aryl hydrocarbon receptor (Homo sapiens) (UniProt P35869) (assay: qHTS assay to identify small molecule that activate the aryl hydrocarbon receptor (AhR) signaling pathway (AID 743085; further: nearly all actives have a fitted effect of over 15% in size;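 on activation: HG2L7.5c1 human HepG2 liver cells with stably integrated DRE-driven firefly reporter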)). Conditions: HepG2 AhR-luc (HG2L7.5c1), luciferase, 24 h; series mostly up to 70.3 µM.
Chain of Aryl hydrocarbon receptor (Homo sapiens) (P35869 whole entry, looked up): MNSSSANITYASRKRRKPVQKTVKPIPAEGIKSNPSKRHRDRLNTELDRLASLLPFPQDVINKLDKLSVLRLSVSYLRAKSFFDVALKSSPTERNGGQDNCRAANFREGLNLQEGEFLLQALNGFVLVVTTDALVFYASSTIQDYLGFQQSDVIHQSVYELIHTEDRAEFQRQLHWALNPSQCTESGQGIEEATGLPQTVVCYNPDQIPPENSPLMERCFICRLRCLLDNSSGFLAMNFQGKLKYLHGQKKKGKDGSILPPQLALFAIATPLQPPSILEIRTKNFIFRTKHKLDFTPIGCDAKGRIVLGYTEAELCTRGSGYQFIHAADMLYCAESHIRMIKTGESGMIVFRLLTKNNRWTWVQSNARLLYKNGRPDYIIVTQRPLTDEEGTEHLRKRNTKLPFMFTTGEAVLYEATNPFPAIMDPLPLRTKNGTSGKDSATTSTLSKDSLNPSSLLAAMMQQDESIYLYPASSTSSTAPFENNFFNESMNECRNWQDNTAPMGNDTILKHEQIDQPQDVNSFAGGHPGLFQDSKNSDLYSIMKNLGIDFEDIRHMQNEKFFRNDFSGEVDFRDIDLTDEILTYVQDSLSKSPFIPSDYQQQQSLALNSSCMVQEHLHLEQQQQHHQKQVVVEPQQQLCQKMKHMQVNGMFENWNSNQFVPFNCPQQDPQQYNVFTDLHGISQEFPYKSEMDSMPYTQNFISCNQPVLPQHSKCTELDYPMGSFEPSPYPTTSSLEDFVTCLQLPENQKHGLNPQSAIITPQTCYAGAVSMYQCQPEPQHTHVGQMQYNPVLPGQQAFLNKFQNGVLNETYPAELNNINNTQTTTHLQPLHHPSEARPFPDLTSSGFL
Excerpt: U.S. Tox21 Program National Center for Advancing Translational Sciences [NCATS] NIH Chemical Genomics Center [NCGC] U.S. Environmental Protection Agency [EPA] National Institutes of Environmental Health Sciences [NIEHS] National Toxicology Program [NTP] U.S. Food and Drug Administration [FDA] Tox21 Assay overview: The Aryl hydrocarbon Receptor (AhR), a member of the family of basic helix-loop-helix transcription factors, is crucial to adaptive responses to environmental changes. AhR mediates cellular responses to environmental pollutants such as aromatic hydrocarbons through induction of phase I and II enzymes but also interacts with other nuclear receptor signaling pathways. A cell based HepG2-AhR-luc assay (HG2L7.5c1 cell line, developed by Dr. Michael S. Denison, University of California at Davis, was used to assess the activation of AhR. HepG2 (human hepatocellular carcinoma) cells were stably transfected with an Ah receptor-responsive firefly luciferase reporter gene plasmid containing 20 dioxin responsive elements and luciferase reporter gene. Increased luciferase activity can be used to identify the compounds that induce AhR activation.
Tox21 Assay Protocol Summary: 4000 cells in 5 uL/well were dispensed into white wall/solid bottom 1536-well plates using a Multidrop Combi (Thermo Fisher Scientific Inc., Waltham, MA) dispenser. After the assay plates were incubated at 37C for 5 h, 23 nL of compound or DMSO vehicle was transferred to the assay plates by a pintool station (Kalypsys, San Diego, CA). The plates were incubated at 37C for 24 hr. After 1 ul/well of CellTiter-Fluor reagent (Promega, Madison, WI) was added into the assay plates using a Flying Reagent Dispenser (FRD) (Aurora Discovery, CA), the assay plates were incubated at 37C for 30 min. The fluorescence intensity in the plates was measured using a ViewLux plate reader (PerkinElmer, Shelton, CT), followed by the addition of 4 uL of ONE-Glo Luciferase Assay reagent (Promega) using an FRD (Aurora Discovery). After the assay plates were incubated at room temperature for 30 min, luminescence intensity was measured using a ViewLux plate reader (Perkin Elmer).
In the case of `ClC1=C(Cl)C2(Cl)C3C(Cl)C=CC3C1(Cl)C2(Cl)Cl` (stereo not given), the Potency is reported as “inactive”. With `CC[C@H]1C[C@@H]2C[C@H]3c4[nH]c5ccc(OC)cc5c4CCN(C2)[C@@H]13` the Potency was 8.49 µM (active). `c1ccc(OCC2CO2)cc1` (stereo not given) was tested, and the Potency was “inactive”. `BrC(Br)Br` was tested, and the Potency was “inactive”. With `CCCN(CCC)CCc1c[nH]c2ccccc12` the Potency was “inactive”. With `O=C(O)c1cc[c]([Hg][Cl])cc1` the Potency was “inactive”. In the case of `c1ccc2c(c1)[nH]c1cnccc12`, the Potency is reported as 54.5 µM (active). `[Cl][Sb]([Cl])[Cl]` was tested, and the Potency was “inactive”. For `Cc1cc(C(C)(C)c2cc(C)c(O)c(C)c2)cc(C)c1O`, the Potency was “inactive”. In the case of `CN(C)C(=S)S`, the Potency is reported as “inactive”. `O=c1[nH]c2ccccc2n1C1CCN(CCCC(c2ccc(F)cc2)c2ccc(F)cc2)CC1` was tested, and the Potency was “inactive”. In the case of `O=c1ssc(Cl)c1Cl`, the Potency is reported as “inactive”. For `CC(=O)C(Cl)(Cl)Cl`, the Potency was “inactive”. `CCCCOCN(C(=O)CCl)c1c(CC)cccc1CC` was tested, and the Potency was “inactive”. In the case of `CN(C)CCc1c[nH]c2ccc(O)cc12`, the Potency is reported as “inactive”. `O=[N+]([O-])O.O=[N+]([O-])O.[Cd]` was tested, and the Potency was “inactive”. `O=C(Nc1ccc2[nH]ccc2c1)c1cc2cc(F)ccc2n1Cc1cccc(F)c1` was tested, and the Potency was “inactive”. For `[Cd+2].[Cl-].[Cl-]`, the Potency was “inactive”. `CS(=O)(=O)c1ccc(C(=O)C2C(=O)CCCC2=O)c([N+](=O)[O-])c1` was tested, and the Potency was “inactive”. With `O=[N+]([O-])c1c2ccccc2cc2ccccc12` the Potency was 15.8 µM (active). In the case of `FC(F)(F)c1cccc(C2=CCN(CCc3ccc4ccccc4c3)CC2)c1`, the Potency is reported as “inactive”. `CC1(c2ccc(Oc3ccccc3)cc2)OC(=O)N(Nc2ccccc2)C1=O` (stereo not given) was tested, and the Potency was “inactive”. With `ClC(Cl)=C(c1ccc(Cl)cc1)c1ccc(Cl)cc1` the Potency was “inactive”. `CCCSP(=O)(OCC)SCCC` was tested, and the Potency was “inactive”. For `CN(C)c1ccc(N=Nc2ccccc2)cc1`, the Potency was 27.3 µM (active). With `C[C@@H]1O[C@@H](O[C@@H]2C=C3CC[C@@H]4[C@H](CC[C@]5(C)[C@@H](c6ccc(=O)oc6)CC[C@]45O)[C@@]3(C)CC2)[C@H](O)[C@H](O)[C@H]1O` the Potency was “inactive”. For `CCOC(=O)OC1=C(c2cc(C)ccc2C)C(=O)NC12CCC(OC)CC2` (stereo not given), the Potency was “inactive”. For `O=S(=O)(c1ccc(Cl)cc1)c1ccc(Cl)cc1`, the Potency was “inactive”. For `CCOP(=S)(OCC)OC(Cl)C(Cl)(Cl)Cl` (stereo not given), the Potency was “inactive”. For `O=C/C(Cl)=C(/Cl)C(=O)O`, the Potency was “inactive”. In the case of `CC1(C)[C@H](C(=O)O[C@H](C#N)c2cccc(Oc3ccccc3)c2)[C@@H]1/C=C(\Cl)C(F)(F)F`, the Potency is reported as “inactive”. `CCOC(=O)C1(c2ccccc2)CCN(CCC(C#N)(c2ccccc2)c2ccccc2)CC1` was tested, and the Potency was “inactive”. `COP(=O)(OC)SCn1c(=O)oc2cc(Cl)cnc21` was tested, and the Potency was 43.3 µM (active). In the case of `CNC(C)Cc1ccc2c(c1)OCO2` (stereo not given), the Potency is reported as “inactive”. `S=C(SSC(=S)N1CCCCC1)N1CCCCC1` was tested, and the Potency was “inactive”. For `CC(=O)Nc1ccc2c(c1)Cc1ccccc1-2`, the Potency was 55.3 µM (active). With `CCN(CC)C(=S)[S-].CCN(CC)C(=S)[S-].[Zn+2]` the Potency was “inactive”. With `O=C(NC(=O)c1c(F)cccc1F)Nc1cc(Cl)c(OC(F)(F)C(F)F)c(Cl)c1` the Potency was 0.137 µM (active). In the case of `CC(C)Oc1cccc(NC(=O)c2ccccc2C(F)(F)F)c1`, the Potency is reported as 9.97 µM (active). With `CC(=O)[O-].CC(=O)[O-].[Hg+2]` the Potency was “inactive”.
